Test results from PubChem BioAssay AID1076 (NMMLSC, 2008).
Calls of active or inactive are those of the source.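 Rule for the calls: active = cell event count below 40, meaning activity score above 60 where score is 100 minus count; inactive = the rest.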

Test: LNCaP cell loss by flow event count, confirmation, cytotoxicity control for prostate differentiation activator project, single point (AID 1076);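 note: counts scatter-gated live cells after medium removal discards detached dead cells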
Settings: flow cytometry event count, 4 d, stronger effect = lower value

| Compound | cell event count (at 100 µM) | cell event count (event count, at 10 µM) |
| --- | --- | --- |
| Cc1nc(NCCNC(=O)c2ccco2)c2c(C)c(C)sc2n1 | 83 (inactive) | 170 |
| CC(C)N1CCC2(CC1)N=C(c1ccc3c(c1)OCO3)CC(c1cc(Cl)ccc1O)N2 (stereo unspecified) | 46 (inactive) | 43.5 |
| COc1ccccc1CNC(=O)C1CCN(Cc2nc(-c3cccc(Cl)c3)oc2C)CC1 | 9 (inactive) | 158 |
| CCOC(=O)N1CCC(NC(=O)c2cc3c(-c4ccc(Cl)cc4)nn(C)c3s2)CC1 | 342 (inactive) | 118 |
| Cn1c(C(=O)NCCCN2CCN(c3ccccc3F)CC2)cc2c(=O)n(C)c3ccccc3c21 | 5 (inactive) | 170 |
| C=C(C)Cn1c(-c2ccccc2)nc2ccccc21 | 16 (inactive) | 106 |
| Cc1ccccc1-c1nc(CN2CCC(C(=O)NCCCN3CCCC3)CC2)c(C)o1 | 20 (inactive) | 65 |
| Cc1ccc(CN2CCSc3ccc(C(=O)N4CCN(c5ncccn5)CC4)cc32)cc1 | 129 (inactive) | 266 |
| Cc1oc(-c2ccc(Cl)cc2)nc1CN1CCC(C(=O)N2CCc3ccccc3C2)CC1 | 18 (inactive) | 320 |
| Cc1ccc(Nc2cc(=O)n(C3CCCCC3)c(=O)[nH]2)cc1C | 3 (active) | 62.5 |
| CN(C)c1ccc(-c2nn3c(-c4ccc(Cl)cc4Cl)nnc3s2)cc1 | 6 (active) | 65.5 |
| Cc1oc(-c2ccc(Cl)cc2)nc1CN1CCCC(C(=O)NCc2ccco2)C1 (stereo unspecified) | 27 (inactive) | 248 |
| CC(C)Cc1nc2oc3c(N4CCN(CCO)CC4)ncnc3c2c2c1CCCC2 | 3 (inactive) | 120 |
| COC(=O)c1[nH]c2c(c1C)C(=O)CCC2 | 387 (inactive) | 252 |
| CCC(C)NC(=O)c1cn(C)c(=O)c2cc(OC)c(OC)cc12 (stereo unspecified) | 386 (inactive) | 302 |
| CCN1CCN(C(c2cccs2)C(C)NS(=O)(=O)c2ccc(Br)cc2)CC1 (stereo unspecified) | 17 (active) | 62 |
| COc1ccc(N2CCN(CCCNC(=O)CN3CCN(Cc4ccccc4C)C3=O)CC2)cc1 | 19 (inactive) | 87.5 |
| CCc1ccc(CNC(=O)CN2C(=O)COc3ccccc32)cc1 | 78 (inactive) | 118 |
| CCOC(=O)N1CCC(NC(=O)c2cc3c(-c4cccc(OC)c4)nn(C)c3s2)CC1 | 142 (inactive) | 300 |
| COc1ccc(-c2cc(-c3ccc(F)cc3)nc(N3CCN(C)CC3)n2)cc1 | 3 (inactive) | 118 |
| COc1ccc(S(=O)(=O)CCC(=O)O)cc1 | 153 (inactive) | 47 |

| Compound | cell event count (at 100 µM) | cell event count (event count, at 10 µM) |
| --- | --- | --- |
| CCN(CC)CCCNC(=O)c1cc(-c2ccc(Cl)c(Cl)c2)on1 | 22 (inactive) | 165 |
| CCOC(=O)N1CCC(NC(=O)c2cc3c(-c4ccccc4F)nn(C)c3s2)CC1 | 60 (inactive) | 148 |
| CN1CCN(CCCNC(=O)c2cc3c(-c4ccc(Cl)cc4)nn(C)c3s2)CC1 | 7 (inactive) | 146 |
| CCCOc1ccccc1C1CC(=O)Nc2cc3c(cc21)OCO3 (stereo unspecified) | 6 (active) | 56 |
| Cc1oc(-c2ccc(Cl)cc2)nc1CN1CCCC(C(=O)NCCCN2CCCC2=O)C1 (stereo unspecified) | 43 (inactive) | 258 |
| CC(C)CCNC(=O)C1CCN(c2nc3ccccc3o2)CC1 | 73 (inactive) | 110 |
| COc1cc2nc(N3CCN(C(=O)C4COc5ccccc5O4)CC3)nc(N)c2cc1OC (stereo unspecified) | 5 (inactive) | 124 |
| CCc1ccc(-c2nc(CN3CCC(C(=O)NCCc4ccc(OC)c(OC)c4)CC3)c(C)o2)cc1 | 17 (inactive) | 204 |
| CCOC(=O)C1CCN(S(=O)(=O)c2ccc(-c3nc4ccccc4s3)s2)CC1 | 70 (inactive) | 136 |
| COc1cccc(-c2cc(C(=O)N3CCCc4ccccc43)no2)c1 | 9 (inactive) | 336 |
| CCOC(=O)c1ccc(-c2n[nH]c(=O)c3ccccc23)cc1 | 345 (inactive) | 236 |
| O=C(Cc1ccc(-n2cccc2)cc1)NCc1cccs1 | 160 (inactive) | 133 |
| CCN1CCCC1CNC(=O)C1CCN(Cc2nc(-c3cccc(Br)c3)oc2C)CC1 (stereo unspecified) | 16 (inactive) | 78 |
| CN(C)c1ccc(CNC2CC(C)(C)NC(C)(C)C2)cc1 | 130 (inactive) | 186 |
| CCOC(=O)N1CCN(C(=O)C2CCN(Cc3nc(-c4ccccc4C)oc3C)CC2)CC1 | 111 (inactive) | 244 |
| CCOC(=O)c1c(C)n(C)c2ccc(OCC(O)CNC(CC)CO)cc12 (stereo unspecified) | 99 (inactive) | 88.5 |
| O=C(Nc1c(C(=O)N2CCOCC2)cnn1-c1ccccc1)c1ccco1 | 201 (inactive) | 124 |
| CCn1c(=O)cc(OCC(=O)O)c2ccccc21 | 22 (inactive) | 99.5 |
| CCc1ccc(-c2nc(CN3CCC(C(=O)NCc4ccccc4OC)CC3)c(C)o2)cc1 | 49 (inactive) | 190 |
| COc1ccc2nc(NC(=O)C(NS(=O)(=O)c3cccs3)C(C)C)sc2c1 (stereo unspecified) | 67 (inactive) | 253 |
| Cc1ccccc1Cn1cnc2c(cnn2C(C)(C)C)c1=O | 13 (inactive) | 85 |

| Compound | cell event count (at 100 µM) | cell event count (event count, at 10 µM) |
| --- | --- | --- |
| Cc1ccccc1-c1nc(CN2CCC(C(=O)NCCCN3CC(C)CC(C)C3)CC2)c(C)o1 (stereo unspecified) | 11 (inactive) | 102 |
| O=C(Nc1nc(-c2ccccc2)cs1)C1CCCCN1S(=O)(=O)c1ccccc1 (stereo unspecified) | 234 (inactive) | 210 |
| CCN1CCN(C(=O)C2CCN(Cc3nc(-c4cccc(Cl)c4)oc3C)CC2)CC1 | 12 (inactive) | 192 |
| O=c1cc(N2CCN(c3ccc(F)cc3)CC2)[nH]c(=O)n1C1CCCCC1 | 173 (inactive) | 318 |
| COc1ccc(C)cc1NC(=O)CCC(=O)Nc1ccc2nc(N3CCN(C)CC3)cc(C)c2c1 | 19 (inactive) | 369 |
| CCOC(=O)C1CCCN(C(=O)Cn2cccc2C(=O)c2ccccc2)C1 (stereo unspecified) | 201 (inactive) | 166 |
| COC(=O)Nc1sc2c(c1C(N)=O)CCCCCC2 | 80 (inactive) | 202 |
| CCOC(=O)c1ccc(NC(=O)Nc2ccc3c4c(cccc24)C(=O)N3CC)cc1 | 70 (inactive) | 254 |
| CCc1ccc(NC(=O)NCCN2CCc3ccccc3C2)cc1 | 6 (inactive) | 112 |
| COc1ccc(CCNC(=O)C2CCN(Cc3nc(-c4ccccc4F)oc3C)CC2)cc1OC | 524 (inactive) | 478 |
| COc1ccc(-c2noc(-c3cc(Cl)ccc3Cl)n2)cc1OC | 77 (inactive) | 110 |
| Cc1ccc(C(=O)/C=C/Nc2cccc(O)c2)cc1 | 17 (inactive) | 74 |
| O=C(NCCCN1CCN(c2cccc(Cl)c2)CC1)c1cccc(N2CCCC2=O)c1 | 222 (inactive) | 176 |
| CC(C)(O)c1cn(-c2nonc2N)nn1 | 249 (inactive) | 106 |
| Cc1cccc(OCCn2c(=O)n(C)c3ccccc32)c1 | 15 (inactive) | 136 |
| Cc1oc(-c2cccc(Cl)c2)nc1CN1CCC(C(=O)NCc2cccnc2)CC1 | 38 (inactive) | 150 |
| Cc1oc(-c2ccc(Cl)cc2)nc1CN1CCC(C(=O)NCc2cccnc2)CC1 | 20 (inactive) | 125 |
| CCOC(=O)c1sc2ncnc(N3CCN(c4ccc(OC)cc4)CC3)c2c1C | 16 (inactive) | 76.5 |
| Cc1ccccc1-c1nc(CN2CCC(C(=O)NCCCN3CCOCC3)CC2)c(C)o1 | 38 (inactive) | 126 |
| COc1ccc(-c2cc(C(F)(F)F)nc(N3CCN(c4ccc(F)cc4)CC3)n2)cc1OC | 184 (inactive) | 96 |
| Cn1nc(-c2ccc(Cl)cc2)c2cc(C(=O)NCCCN3CCCC3)sc21 | 19 (inactive) | 104 |

| Compound | cell event count (at 100 µM) | cell event count (event count, at 10 µM) |
| --- | --- | --- |
| Cc1oc(-c2ccc(Cl)cc2)nc1CN1CCC(C(=O)N2CCN(Cc3ccccc3)CC2)CC1 | 3 (inactive) | 224 |
| CC(=O)c1cccc(NC2c3ccccc3C(=O)N2Cc2ccc3c(c2)OCO3)c1 (stereo unspecified) | 121 (inactive) | 281 |
| Cc1cc(C)n2nnnc2c1C#N | 257 (inactive) | 172 |
| Cc1ccc(S(=O)(=O)NCCCCC(NC(=O)OC(C)(C)C)C(=O)O)cc1 (stereo unspecified) (tested in a mixture with another compound) | 203 (inactive) | 138 |
| CC1(C)CC(=O)c2cc(OCC(=O)NCCCN3CCN(c4ccccc4F)CC3)ccc2O1 | 11 (inactive) | 141 |
| O=C(NCCCN1CCN(c2ccccc2F)CC1)C1CCCN(S(=O)(=O)c2cnc[nH]2)C1 (stereo unspecified) | 425 (inactive) | 166 |
| Cc1noc(C)c1S(=O)(=O)N1CCC(C(=O)NCCN2CCC(C)CC2)CC1 | 300 (inactive) | 188 |
| Oc1c(CN2CCCCC2)cc(COCc2ccccc2)c2cccnc12 | 35 (inactive) | 92 |
| CCN(CC)CCNC(=O)c1ccc(N2CCCCC2)c(NS(=O)(=O)c2ccc(C)cc2)c1 | 17 (inactive) | 197 |
| Cc1cc(=O)n2nc(N3CCCC(C(=O)NCCCN4CCc5ccccc5C4)C3)sc2n1 (stereo unspecified) | 259 (inactive) | 146 |
| O=c1c2ccccc2nnn1CSc1nnc2sc3ccccc3n12 | 141 (inactive) | 143 |
| CCOC(=O)N1CCN(C(=O)CCc2c(C)nc3c(c(C)nn3-c3ccc(C)c(C)c3)c2C)CC1 | 5 (inactive) | 222 |
| Cc1ccc(Cn2c(C(=O)NCCCN3CCOCC3)cc3sccc32)cc1 | 279 (inactive) | 379 |
| N#C/C(=C\c1ccc(O)c(O)c1)C(=O)NCCCc1ccccc1 | 38 (inactive) | 99 |
| Cc1cc(=O)n2nc(N3CCCC3C(=O)NCc3ccccn3)sc2n1 (stereo unspecified) | 101 (inactive) | 61 |
| Nc1cccc2cnccc12 | 241 (inactive) | 168 |
| COc1ccc(-c2ccc(-c3nnn(CC(C)=O)n3)cc2)cc1 | 145 (inactive) | 116 |
| O=C(Cc1coc(-c2ccc(F)cc2)n1)N1CCOCC1 | 217 (inactive) | 71.5 |
| COc1ccc(-c2ccc(-c3noc(-c4ccccc4)n3)c(OC)n2)cc1 | 30 (active) | 32 |
| O=c1cc(-c2ccccc2)[nH]c2ccccc12 | 9 (active) | 76 |
